# Values joined by “and” are separate entries in the source; they are usually repeats but may differ in a detail not shown here. Equal entries are not always repeated. Active and inactive are the calls of the source. Where a call stands in place of a potency, no number is given. Unless noted, calls come from the whole dose curve; as a rule, active = well fitted curve in the direction sought with a large enough effect in the repeat runs; inconclusive = weak or mixed curves; inactive = no such curve, though single readings can be large; an effect the other way counts as inactive or inconclusive.
# How the values were obtained:
# [1] = qHTS assay to identify small molecule antagonists of the thyroid receptor (TR) signaling pathway - cell viability counter screen (AID 743064); note: nearly all actives have a fitted effect of over 50% in size; note: potency is the fitted concentration of half-maximal effect
# Summary of the method: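 GH3.TRE-Luc rat pituitary cells carrying a TRE-luciferase reporter were treated with compound plus 1 nM T3 (final) for 23.5 h at 37 °C. Viability was then read in the same wells by CellTiter-Fluor fluorescence after a further 30 min.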
# [2] = qHTS assay to identify small molecule antagonists of the thyroid receptor (TR) signaling pathway (AID 743065); note: nearly all actives have a fitted effect of over 55% in size; note: potency is the fitted concentration of half-maximal effect
# Summary of the method: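 GH3.TRE-Luc rat pituitary cells carrying two TR response elements driving luciferase were plated for 4 h, given compound plus 1 nM T3 (final), and incubated 23.5 h at 37 C. ONE-Glo luminescence measured reporter inhibition; CellTiter-Fluor fluorescence tracked cytotoxicity.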
# [3] = tested on: thyroid hormone receptor (rat, GH3 cells); test: qHTS assay to identify small molecule agonists of the thyroid receptor (TR) signaling pathway (AID 743066; calls by dose curve)
# [4] = biological target: Estrogen receptor (Homo sapiens) (UniProt P03372); test: qHTS assay to identify small molecule agonists of the estrogen receptor alpha (ER-alpha) signaling pathway (AID 743075; calls by dose curve;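 note: HEK293 GripTite cells with ER-alpha and UAS-driven beta-lactamase reporter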; note: potency is the fitted concentration of half-maximal effect)
# [5] = qHTS assay to identify small molecule antagonists of the estrogen receptor alpha (ER-alpha) signaling pathway using the BG1 cell line - cell viability counter screen (AID 743081);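 note: compound given together with 17beta-estradiol as the ER stimulus; nearly all actives have a fitted effect of over 45% in size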; note: potency is the fitted concentration of half-maximal effect
# Aromatase (Homo sapiens) = Aromatase (Homo sapiens) (UniProt P11511); test: qHTS assay to identify aromatase inhibitors (AID 743083); note: nearly all actives have a fitted effect of over 55% in size; note: potency is the fitted concentration of half-maximal effect
# [6] = qHTS assay to identify aromatase inhibitors - cell viability counter screen (AID 743084);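 note: cells stimulated with testosterone during compound exposure; nearly all actives have a fitted effect of over 55% in size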; note: potency is the fitted concentration of half-maximal effect
# [7] = qHTS assay to identify small molecule that activate the aryl hydrocarbon receptor (AhR) signaling pathway - cell viability counter screen (AID 743086); note: nearly all actives have a fitted effect of over 45% in size; note: potency is the fitted concentration of half-maximal effect
# Summary of the method: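 HepG2-AhR-luc (HG2L7.5c1) cells, 4000/well, were preincubated 5 h at 37C, exposed to compound in qHTS format for 24 hr at 37C, then given CellTiter-Fluor for 30 min; viability was read as fluorescence in the reporter wells.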
# [8] = qHTS assay to identify small molecule antagonists of the peroxisome proliferator-activated receptor gamma (PPARg) signaling pathway - cell viability counter screen (AID 743194); settings: Potency: co-treated with 50 nM rosiglitazone unless noted; note: nearly all actives have a fitted effect of over 55% in size; note: potency is the fitted concentration of half-maximal effect
# Summary of the method: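 PPARg-UAS-bla HEK293H cells were plated, rested 5 h at 37 C, then treated with compounds plus rosiglitazone (50 nM final) for 17 h at 37 C; viability was then read by CellTiter-Glo luminescence after 30 min at room temperature.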
# [9] = qHTS assay for small molecule agonists of the antioxidant response element (ARE) signaling pathway (AID 743202; active = well fitted activation curve with a large enough effect in the signal ratio in the repeat runs, not every such curve was filed as active; inconclusive = weak or mixed curves, or effect the other way; inactive = no such curve, though single readings can be large or run the other way; the % refers to the signal ratio; note: potency is the fitted concentration of half-maximal effect)
# Summary of the method: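 Steps: seed ARE-bla HepG2 cells (2,000/well); incubate 5 h at 37 C; add compounds by pin tool; incubate 16 h at 37 C; add FRET substrate; read fluorescence after 2 h at RT.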
# [10] = qHTS assay for small molecule agonists of the antioxidant response element (ARE) signaling pathway - cell viability counter screen (AID 743203; calls by dose curve; note: nearly all actives have a fitted effect of over 55% in size; note: potency is the fitted concentration of half-maximal effect)
# Summary of the method: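 Viability counter screen: CellTiter-Glo luminescence, read after 30 min at room temperature, in ARE-bla HepG2 wells. Compound exposure lasted 16 h at 37C/5% CO2, following a 5 h pre-incubation of the cells after plating.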
# [11] = qHTS assay for small molecule activators of the heat shock response signaling pathway - cell viability counter screen (AID 743209); note: nearly all actives have a fitted effect of over 50% in size; note: potency is the fitted concentration of half-maximal effect
# Summary of the method: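 Cytotoxicity counter screen run in the same wells as the heat-shock bla reporter assay: HeLa HSE-bla cells, 5 h compound exposure at 37 C, viability read by CellTiter-Glo luminescence.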
# [12] = biological target: Aryl hydrocarbon receptor (Homo sapiens) (UniProt P35869); test: qHTS assay to identify small molecule that activate the aryl hydrocarbon receptor (AhR) signaling pathway (AID 743085); note: nearly all actives have a fitted effect of over 15% in size; note: potency is the fitted concentration of half-maximal effect;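 for activation: HG2L7.5c1 human HepG2 liver cells with stably integrated DRE-driven firefly reporter; series mostly up to about 70 µM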
# Summary of the method: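 HepG2 cells (HG2L7.5c1) stably carrying a firefly luciferase reporter driven by 20 dioxin responsive elements were exposed to compound for 24 h at 37C after a 5 h settling period; luminescence rise (ONE-Glo) indicated activation.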
# [13] = biological target: Peroxisome proliferator-activated receptor gamma (Homo sapiens) (UniProt P37231); test: qHTS assay to identify small molecule agonists of the peroxisome proliferator-activated receptor gamma (PPARg) signaling pathway (AID 743094; active = well fitted activation curve with a large enough effect in the signal ratio in the repeat runs, not every such curve was filed as active; inconclusive = weak or mixed curves, or effect the other way; inactive = no such curve, though single readings can be large or run the other way; the % refers to the signal ratio)
# Summary of the method: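 Agonist activity was taken from a beta-lactamase reporter (FRET substrate, 1 h at room temperature) in HEK293H cells carrying a PPARg UAS-bla construct. Compounds in DMSO were incubated 17 h at 37C after a 5 h cell pre-incubation.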
# [14] = biological target: Peroxisome proliferator-activated receptor gamma (Homo sapiens) (UniProt P37231); test: qHTS assay to identify small molecule antagonists of the peroxisome proliferator-activated receptor gamma (PPARg) signaling pathway (AID 743191; calls by dose curve; note: series mostly up to about 63 µM; nearly all actives have a fitted effect of over 30% in size)
# Summary of the method: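 GeneBLAzer PPARg UAS-bla HEK293H cells carrying a UAS-driven beta-lactamase reporter were plated at 3000 cells/well, preincubated 5 h at 37C, then given compound for 17 h at 37C; LiveBLAzer B/G FRET substrate was read after 1 h at room temperature.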
# [15] = qHTS assay for small molecule activators of the heat shock response signaling pathway (AID 743210; active = well fitted activation curve with a large enough effect in the signal ratio in the repeat runs, with a control signal flat, not every such curve was filed as active; inconclusive = weak or mixed curves; the % refers to the signal ratio; note: potency is the fitted concentration of half-maximal effect;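 for activation: HeLa cells with beta-lactamase reporter driven by heat shock elements; series mostly up to about 63 µM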)
# Summary of the method: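 Activation of heat shock element-controlled beta-lactamase expression is measured in HeLa cells by LiveBLAzer FRET fluorescence, with compound exposure lasting 5 h at 37 C and substrate loading 2.5 h at room temperature.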
# [16] = qHTS assay to identify small molecule antagonists of the estrogen receptor alpha (ER-alpha) signaling pathway - cell viability counter screen (AID 743074; calls by dose curve;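 note: HEK293 cells carrying ER-alpha-UAS-bla reporter stimulated with 17beta-estradiol; nearly all actives have a fitted effect of over 45% in size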; note: potency is the fitted concentration of half-maximal effect)
# [17] = qHTS assay to identify small molecule antagonists of the estrogen receptor alpha (ER-alpha) signaling pathway using the BG1 cell line (AID 743080; calls by dose curve;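 note: BG1 cells stimulated with 17beta-estradiol alongside compound; series mostly up to about 70 µM; nearly all actives have a fitted effect of over 25% in size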)
# Summary of the method: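 Seeding, 24 h rest, compound transfer from DMSO, 17beta-estradiol addition, 21.5 h incubation, CellTiter-Fluor (30 min, 37 C), then ONE-Glo (30 min, room temperature): this sequence was run on BG1-Luc-4E2 reporter cells.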
# [18] = biological target: Estrogen receptor (Homo sapiens) (UniProt P03372); test: qHTS assay to identify small molecule agonists of the estrogen receptor alpha (ER-alpha) signaling pathway using the BG1 cell line (AID 743079); note: potency is the fitted concentration of half-maximal effect; nearly all actives have a fitted effect of over 20% in size
# Chain of Aryl hydrocarbon receptor (Homo sapiens) (P35869 whole entry, looked up): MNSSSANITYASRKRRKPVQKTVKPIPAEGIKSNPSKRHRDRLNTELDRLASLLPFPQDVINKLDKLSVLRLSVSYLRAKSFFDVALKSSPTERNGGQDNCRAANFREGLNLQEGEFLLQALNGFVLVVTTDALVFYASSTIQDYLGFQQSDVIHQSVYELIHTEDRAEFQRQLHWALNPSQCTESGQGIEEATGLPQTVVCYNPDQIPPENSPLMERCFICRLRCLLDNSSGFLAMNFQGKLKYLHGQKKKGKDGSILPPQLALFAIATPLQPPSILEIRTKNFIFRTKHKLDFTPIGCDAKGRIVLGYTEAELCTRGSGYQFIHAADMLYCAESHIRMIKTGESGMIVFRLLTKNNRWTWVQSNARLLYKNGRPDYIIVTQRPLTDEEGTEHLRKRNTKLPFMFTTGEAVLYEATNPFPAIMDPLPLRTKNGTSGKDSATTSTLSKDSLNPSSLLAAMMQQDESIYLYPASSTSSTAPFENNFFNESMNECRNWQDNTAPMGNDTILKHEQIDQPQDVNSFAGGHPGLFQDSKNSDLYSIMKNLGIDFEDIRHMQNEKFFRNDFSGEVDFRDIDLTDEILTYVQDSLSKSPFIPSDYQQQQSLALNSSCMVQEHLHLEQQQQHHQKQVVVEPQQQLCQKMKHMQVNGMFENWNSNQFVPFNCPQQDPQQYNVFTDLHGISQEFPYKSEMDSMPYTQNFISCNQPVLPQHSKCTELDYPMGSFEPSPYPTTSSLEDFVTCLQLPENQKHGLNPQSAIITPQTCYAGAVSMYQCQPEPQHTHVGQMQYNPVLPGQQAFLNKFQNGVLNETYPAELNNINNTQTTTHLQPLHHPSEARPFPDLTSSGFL
# Chain of Estrogen receptor (Homo sapiens) (P03372 whole entry, looked up): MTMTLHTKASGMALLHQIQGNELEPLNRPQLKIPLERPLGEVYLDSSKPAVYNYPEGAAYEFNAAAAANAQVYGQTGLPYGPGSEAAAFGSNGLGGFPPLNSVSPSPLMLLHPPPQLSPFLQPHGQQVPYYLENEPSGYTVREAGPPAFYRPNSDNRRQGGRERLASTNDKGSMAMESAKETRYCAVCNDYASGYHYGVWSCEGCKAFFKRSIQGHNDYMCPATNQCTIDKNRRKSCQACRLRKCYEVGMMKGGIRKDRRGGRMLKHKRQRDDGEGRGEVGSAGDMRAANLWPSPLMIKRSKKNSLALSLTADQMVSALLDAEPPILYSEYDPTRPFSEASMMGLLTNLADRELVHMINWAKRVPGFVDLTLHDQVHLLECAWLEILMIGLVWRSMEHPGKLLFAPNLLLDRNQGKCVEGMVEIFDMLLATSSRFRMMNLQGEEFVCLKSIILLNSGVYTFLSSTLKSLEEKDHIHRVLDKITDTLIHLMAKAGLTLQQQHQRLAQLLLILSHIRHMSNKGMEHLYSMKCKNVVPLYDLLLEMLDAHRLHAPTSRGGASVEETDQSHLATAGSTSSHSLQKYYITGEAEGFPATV
# Chain of Aromatase (Homo sapiens) (P11511 whole entry, looked up): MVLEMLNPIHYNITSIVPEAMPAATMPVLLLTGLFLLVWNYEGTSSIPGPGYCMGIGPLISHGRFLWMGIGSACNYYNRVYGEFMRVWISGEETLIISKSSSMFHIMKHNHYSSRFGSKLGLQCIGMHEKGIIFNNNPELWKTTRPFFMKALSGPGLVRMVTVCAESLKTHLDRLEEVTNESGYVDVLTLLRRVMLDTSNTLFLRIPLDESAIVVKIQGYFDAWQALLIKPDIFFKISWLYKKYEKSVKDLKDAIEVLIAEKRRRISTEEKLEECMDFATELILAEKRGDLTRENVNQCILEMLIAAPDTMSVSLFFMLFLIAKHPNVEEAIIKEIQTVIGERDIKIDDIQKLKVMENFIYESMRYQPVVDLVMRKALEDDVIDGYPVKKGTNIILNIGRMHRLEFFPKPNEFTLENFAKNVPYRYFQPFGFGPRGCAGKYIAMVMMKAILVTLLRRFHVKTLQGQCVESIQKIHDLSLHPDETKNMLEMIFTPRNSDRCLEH
# Chain of Peroxisome proliferator-activated receptor gamma (Homo sapiens) (P37231 whole entry, looked up): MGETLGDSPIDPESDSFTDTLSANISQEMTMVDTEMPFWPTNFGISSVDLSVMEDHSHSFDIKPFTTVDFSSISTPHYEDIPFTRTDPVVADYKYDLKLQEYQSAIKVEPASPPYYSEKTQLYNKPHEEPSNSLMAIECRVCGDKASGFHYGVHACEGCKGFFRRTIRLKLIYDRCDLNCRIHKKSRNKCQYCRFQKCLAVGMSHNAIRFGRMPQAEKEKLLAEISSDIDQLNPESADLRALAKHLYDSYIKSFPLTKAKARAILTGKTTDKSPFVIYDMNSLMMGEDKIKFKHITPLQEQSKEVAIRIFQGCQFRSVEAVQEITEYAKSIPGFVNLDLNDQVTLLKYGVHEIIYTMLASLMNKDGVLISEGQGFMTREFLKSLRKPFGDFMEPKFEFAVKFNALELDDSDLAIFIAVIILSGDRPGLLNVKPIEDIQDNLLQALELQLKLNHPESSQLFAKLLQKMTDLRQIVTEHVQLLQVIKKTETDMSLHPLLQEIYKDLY
SMILES,Potency [1],Potency [2],outcome [3],Potency [4],Potency [5],Potency (Aromatase (Homo sapiens)),Potency [6],Potency [7],Potency [8],Potency [9],Potency [10],Potency [11],Potency [12],Potency [13],Potency [14],Potency [15],Potency [16],Potency [17],Potency [18]
O=CC(Br)(Br)Br,19.3 µM (active),19.3 µM (active),inactive,21.8 µM [inconclusive] (active),inactive,10.8 µM (active),6.84 µM (active),48.4 µM (active),6.14 µM (active),1.72 µM (active),54.3 µM (active),6.14 µM (active),–,–,–,–,–,–,–
CCN(CC)c1c([N+](=O)[O-])cc(C(F)(F)F)c(N)c1[N+](=O)[O-],inactive,inactive,inactive,38.9 µM [inconclusive] (active),inactive,34.4 µM (active),–,inactive,inactive,inactive,inactive,inactive,inactive,inactive,inactive,inactive,–,–,–
CC(C)[C@H](C(=O)OC(C#N)c1cccc(Oc2ccccc2)c1)c1ccc(OC(F)F)cc1 (stereo partly drawn),inactive,54.5 µM (active),inactive,–,inactive,–,inactive,inactive,–,inactive,inactive,inactive,inactive,–,inactive,–,inactive,–,–
CN(C)CCc1c[nH]c2ccc(O)cc12,inactive,inactive,inactive,–,inactive,inactive,inactive,inactive,inactive,–,inactive,inactive,inactive,inactive,inactive,59.7 µM (active),–,–,–
CC1(C)C(/C=C(\Cl)C(F)(F)F)C1C(=O)OC(C#N)c1cccc(Oc2ccccc2)c1 (stereo not drawn),inactive,inactive,inactive,–,inactive,inactive,inactive,inactive,inactive,inactive,inactive,inactive,–,–,–,–,inactive,–,–
CC(=O)OC1(c2ccccc2)CCN(CCc2ccccc2)CC1,31.4 µM (active),55.8 µM (active),inactive,–,inactive,inactive,inactive,–,inactive,–,inactive,inactive,–,inactive,–,inactive,inactive,–,–
C[C@]12CC[C@H]3[C@@H](CCC4=CC(=O)CC[C@@]43C)[C@@H]1CC[C@@H]2O,inactive,30.4 µM (active),inactive,–,inactive,inactive,inactive,inactive,inactive,–,inactive,inactive,inactive,inactive,–,inactive,inactive,inactive,–
Cc1ccc(OP(=O)(Oc2ccccc2)Oc2ccccc2)cc1,inactive,inactive,inactive,inactive,inactive,inactive,inactive,inactive,inactive,–,inactive,inactive,–,inactive,–,inactive,–,inactive,3.91 µM (active)
Cc1cc(N=Nc2ccccc2C)ccc1N,24.3 µM (active),7.7 µM (active) and 27.3 µM (active),inactive,–,24.3 µM (active) and 27.3 µM (active),inactive,24.3 µM (active),5.45 µM (active) and 2.73 µM (active),–,–,inactive,inactive,7.7 µM (active) and 4.33 µM (active),–,–,–,inactive,–,–
FC(Cl)(Cl)Cl,inactive,inactive,inactive,–,inactive,inactive,inactive,inactive,–,inactive,inactive,inactive,inactive,–,inactive,inactive,inactive,–,–
C[C@]12CC[C@@H]3c4ccc(OC(=O)N(CCCl)CCCl)cc4CC[C@H]3[C@@H]1CC[C@@H]2O,inactive,inactive,inactive,–,inactive,inactive,inactive,inactive,inactive,–,–,–,inactive,inactive,–,inactive,inactive,–,–
CC1(C)CN=C(NN=C(/C=C/c2ccc(C(F)(F)F)cc2)/C=C/c2ccc(C(F)(F)F)cc2)NC1,12.2 µM (active),12.2 µM (active),inactive,–,61.1 µM (active),8.63 µM (active),13.7 µM (active),27.3 µM (active),9.77 µM (active),–,8.63 µM (active),24.5 µM (active),1.22 µM (active),–,–,–,43.6 µM (active),–,3.06 µM (active)
FC(F)(F)c1cccc(C2=CCN(CCc3ccc4ccccc4c3)CC2)c1,inactive,inactive,inactive,–,inactive,inactive,inactive,inactive,inactive,–,inactive,inactive,inactive,inactive,–,inactive,inactive,–,–
ClC(Cl)=C(Cl)Cl,inactive,inactive,inactive,–,inactive,inactive,inactive,inactive,inactive,inactive,inactive,inactive,inactive,inactive,–,inactive,inactive,–,–
CC(C)CC(C)Nc1ccc(Nc2ccccc2)cc1 (stereo not drawn),42.5 µM (active),30.1 µM (active),inactive,inactive,53.5 µM (active),53.5 µM (active),47.7 µM (active),67.4 µM (active),42.9 µM (active),–,–,54 µM (active),–,–,–,–,48.2 µM (active),–,–
CC(C)CC(C)(c1ccc(O)cc1)c1ccc(O)cc1,54.6 µM (active) and 54.5 µM (active),27.4 µM (active) and 38.6 µM (active),inactive,–,inactive,48.7 µM (active),61.3 µM (active),–,61.7 µM (active),–,54.5 µM (active),55.1 µM (active),inactive,–,–,–,55.1 µM (active),–,–

# From PubChem BioAssay (Tox21)
